Bioassay records as filed in PubChem BioAssay.
The list is not random: actives were taken first. Their share in the collection is about 22%.
Measles CPE – compounds protecting cells from measles virus cytopathic effect, primary screen, measles RdRp inhibitor project, single point, MLSMR library, absorbance. Measles virus-infected cells, CPE protection. protection (pct of control), % at 4 µM. 1.5% of 140,000 active; in the data active means protection mostly above about 24%, no sharp cut-off; inactive means mostly below about 26%
CYP2C9 act – human CYP2C9 activators, primary screen, biochemical, luminescence; 1.4% of 96,000 active; AID 1024, 2008; recombinant CYP2C9, luciferin-H conversion; hits give high values; factor 1 = untreated enzyme, 0 = blocked; activation factor at 5 µM;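 active means activation factor of 2 or more for CYP2C9 at a 5 µM dose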;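 further: 0 = sulfaphenazole-blocked wells and 1 = vehicle-only wells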
CYP2C19 activ – human CYP2C19 activators, primary screen, biochemical, luminescence; Cytochrome P450 2C19 (Homo sapiens), P33261; recombinant CYP2C19, luciferin-H EGE luminescence; hits give high values; 0 = fully inhibited enzyme, 1 = untreated enzyme; activation factor at 5 µM; 96,000 tested, under 10 active; AID 1025, 2008;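 active means activation factor of at least 2 at 5 µM in the primary screen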;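 further: 0 = wells with 2.5 mM tranylcypromine and 1 = vehicle-only wells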
CYP2C9 inhib – blockers of cytochrome P450 2C9 activity – biochemical, luminescence, ADME assay, primary screen; P11712; CYP2C9 Supersomes, luciferin-H conversion; inhibition, % at 5 µM; 20% of 96,000 active;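 active means blocking of liver enzyme CYP2C9 beyond about 50% at 5 µM, limit read from the data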
CYP2C19 inh – blockers of cytochrome P450 2C19 activity – biochemical, luminescence, ADME assay, primary screen; P33261; CYP2C19 Supersomes, luciferin-H EGE luminescence, 30 min; inhibition, % at 5 µM; 21% of 96,000 active;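 active means CYP2C19 inhibition above a set limit at 5 µM in the primary screen, cut at about 50% in these data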;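 further: plate controls were negative control wells for no effect and 2.5 mM tranylcypromine positive control for full effect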
The depositor's hits bear a star.

How did CCn1ncc(/C=N/NS(=O)(=O)c2ccc(Cl)cc2)c1C do in these assays?
Measles CPE: 13; CYP2C9 act: 0.1; CYP2C19 activ: 0.3; CYP2C9 inhib: 88*; CYP2C19 inh: 67*

Results for CCc1ccc(N(CC(=O)Nc2ccc(OC)cc2OC)S(C)(=O)=O)cc1 ?
Measles CPE: 14; CYP2C9 act: 0; CYP2C19 activ: 0.1; CYP2C9 inhib: 97*; CYP2C19 inh: 88*

How did CCOC(=O)N1CCN(C(=O)c2ccc(N(Cc3ccccc3)S(C)(=O)=O)cc2)CC1 do in these assays?
Measles CPE: 21; CYP2C9 act: 0.1; CYP2C19 activ: 0.3; CYP2C9 inhib: 90*; CYP2C19 inh: 68*

Results for C=C(C)C(=O)OC1(C(F)(F)F)Oc2cc(C)ccc2NC1=O (stereo not drawn) ?
Measles CPE: 9; CYP2C9 act: 0.6; CYP2C19 activ: 0.4; CYP2C9 inhib: 39; CYP2C19 inh: 63*

How did O=C(c1ccsc1)N1CCN(C(=O)c2cccs2)CC1 do in these assays?
Measles CPE: 5; CYP2C9 act: 0.3; CYP2C19 activ: 0.1; CYP2C9 inhib: 67*; CYP2C19 inh: 95*

How did CCOC(=O)N1CCN(S(=O)(=O)c2cccc3nonc23)CC1 do in these assays?
Measles CPE: 26; CYP2C9 act: 0.3; CYP2C19 activ: 0.2; CYP2C9 inhib: 71*; CYP2C19 inh: 82*

How did COc1ccc(CNC(=O)C2CSC(=O)C2)cc1 (stereo not drawn) do in these assays?
Measles CPE: 4; CYP2C9 act: 1; CYP2C19 activ: 1.1; CYP2C9 inhib: -4; CYP2C19 inh: -8

Results for O=C(O)C1C2CCC(C2)C1C(=O)Nc1nc2ccccc2s1 (stereo not drawn) ?
Measles CPE: 4; CYP2C9 act: 0.9; CYP2C19 activ: 1; CYP2C9 inhib: 13; CYP2C19 inh: 3

How did CC(=O)N(Cc1cc2c(C)cc(C)cc2[nH]c1=O)C1CCCCC1 do in these assays?
Measles CPE: 5; CYP2C9 act: 0.4; CYP2C19 activ: 0.7; CYP2C9 inhib: 63*; CYP2C19 inh: 30

How did O=[N+]([O-])c1ccccc1CNc1ccc(F)c(Cl)c1 do in these assays?
Measles CPE: 7

What do the screens show for `O=C1CC(c2cccc(Cl)c2)Cc2nc(N3CCOCC3)ncc21` (stereo not drawn)?
Measles CPE: 3; CYP2C9 act: 0.4; CYP2C19 activ: 0.3; CYP2C9 inhib: 59*; CYP2C19 inh: 72*

Results for N#Cc1nc(Cc2cccc3ccccc23)oc1NCCCN1CCOCC1 ?
Measles CPE: 13; CYP2C9 act: 0.8; CYP2C19 activ: 0.7; CYP2C9 inhib: 21; CYP2C19 inh: 26

How did CCOc1ccc(-c2cnc3n2CCC3)cc1 do in these assays?
Measles CPE: 3; CYP2C9 act: 0.9; CYP2C19 activ: 1; CYP2C9 inhib: 8; CYP2C19 inh: -2

What do the screens show for `CCn1c(SCC(=O)Nc2ccccc2OC)nnc1-c1cnccn1`?
Measles CPE: 4; CYP2C9 act: 0.8; CYP2C19 activ: 0.7; CYP2C9 inhib: 17; CYP2C19 inh: 34

How did O=[N+]([O-])c1cc(-c2nc3nc4ccccc4nc3n2CCc2ccccc2)cc([N+](=O)[O-])c1 do in these assays?
Measles CPE: 4

Results for CCCN(CC(=O)Nc1ccc(F)c(F)c1F)CC(=O)Nc1c(Cl)cccc1Cl ?
Measles CPE: 10

Results for COc1ccc(OC(=O)CCCN2C(=O)c3ccccc3C2=O)cc1 ?
Measles CPE: 8; CYP2C9 act: 0.9; CYP2C19 activ: 0.5; CYP2C9 inhib: 7; CYP2C19 inh: 53*

What do the screens show for `CC(C)NS(=O)(=O)c1ccc(OCC(=O)Nc2ccc3c(c2)OCO3)c(Cl)c1`?
Measles CPE: 36; CYP2C9 act: 0.9; CYP2C19 activ: 0.9; CYP2C9 inhib: 14; CYP2C19 inh: 13

Results for Cc1ccc2c(c1)C(c1ccc(F)cc1)N(C(=O)C1CC1)CC(=O)N2 (stereo not drawn) ?
Measles CPE: 10; CYP2C9 act: 0.8; CYP2C19 activ: 0.8; CYP2C9 inhib: 19; CYP2C19 inh: 20
